Among the data in PubChem BioAssay AID1211 (NMMLSC, 2008) are inhibition of ligand binding values, retold here.

Calls of active or inactive are those of the source. How the calls were made is not given here.

Estrogen receptor (Homo sapiens), sequence (P03372 whole entry, looked up): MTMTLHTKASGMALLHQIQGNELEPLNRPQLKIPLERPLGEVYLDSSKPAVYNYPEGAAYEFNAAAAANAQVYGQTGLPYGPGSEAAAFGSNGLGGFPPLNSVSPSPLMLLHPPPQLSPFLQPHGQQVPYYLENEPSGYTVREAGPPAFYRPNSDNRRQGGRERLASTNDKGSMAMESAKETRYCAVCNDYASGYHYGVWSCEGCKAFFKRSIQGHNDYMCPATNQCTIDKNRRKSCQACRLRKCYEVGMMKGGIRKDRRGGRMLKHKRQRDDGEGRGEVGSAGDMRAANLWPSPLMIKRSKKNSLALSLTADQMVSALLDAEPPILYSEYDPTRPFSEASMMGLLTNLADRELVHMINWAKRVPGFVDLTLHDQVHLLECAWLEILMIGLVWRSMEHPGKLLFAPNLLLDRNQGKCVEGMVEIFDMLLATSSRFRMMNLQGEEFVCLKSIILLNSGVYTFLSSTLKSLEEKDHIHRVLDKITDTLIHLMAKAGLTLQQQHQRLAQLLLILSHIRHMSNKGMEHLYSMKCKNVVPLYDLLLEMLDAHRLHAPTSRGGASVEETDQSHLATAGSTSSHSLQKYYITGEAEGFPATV

The first assay addresses Estrogen receptor (Homo sapiens) (UniProt P03372). Description: ERalpha ligand binders by competition, primary screen, cell-based, Cos7 ERalpha-GFP, flow cytometry (AID 1211).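 Further: 0% = DMSO vehicle wells and 100% = no E2-Alexa633 signal left.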 The note with it: fluorescent ligand competition, at 10 µM, stronger effect = higher value.
For the compound `CN(C(=S)Nc1cccnc1)c1ccc(O)cc1`, the inhibition of ligand binding was 39% (inactive).
Still for that read-out and setting: the same measure for `Cc1cc([N+](=O)[O-])c2c(c1C)C1C=CCC1C(c1ccccn1)N2` (stereo unspecified): 72% (active).
On the same count and under the same terms, in the case of `COc1ccc(C2Nc3ccccc3C(=O)N2c2ccccc2)cc1COc1ccccn1` (stereo unspecified) it was 17% (inactive).
Same read-out and setting: the same measure for `CC1=C(SCCC#N)S/C(=C2\SC(C)=C(SCCC#N)S2)S1`: 59% (inactive); for `COc1ccc(OC)c(N2C(=O)[C@@H]3C(c4ccccc4Cl)=NO[C@@H]3C2=O)c1`: 57% (inactive).
As to `CCn1c(SCC(=O)Nc2ccc3c(c2)oc2ccccc23)nnc1-c1ccc(N)cc1`, the inhibition of ligand binding is 44% (inactive).
As to `Cc1cc(C)c(S(=O)(=O)/N=C2\C=CC(=O)C(Cl)=C2)c(C)c1`, the inhibition of ligand binding is 20% (inactive).
Same read-out and setting: in the case of `O=c1cc(-c2ccc(O)c(-c3c(O)cc(O)c4c(=O)cc(-c5ccc(O)cc5)oc34)c2)oc2cc(O)cc(O)c12` it was 24% (inactive); in that of `COCc1cc(=O)n2c(-c3ccc(C)cc3)n[nH]c2n1`, 40% (inactive).
Still for that read-out and setting: in the case of `COc1ccc(C2Nc3ccccc3C(=O)N2c2ccccc2)cc1Cn1cc([N+](=O)[O-])cn1` (stereo unspecified) it was 29% (inactive); in that of `CN(c1ccccc1C(=O)O)S(=O)(=O)c1ccc2c3c(cccc13)C(=O)N2`, 40% (inactive).
Still for that read-out and setting: the same measure for `CC(C)C1Nc2c(O)cc(Cl)c([N+](=O)[O-])c2C2C=CCC21` (stereo unspecified): 40% (inactive); for `CCOc1ccccc1C1C(C#N)=C(N)Nc2onc(-c3ccccc3)c21` (stereo unspecified): 9% (inactive); for `COc1ccc(-c2nc3ccc([N+](=O)[O-])cc3o2)cc1`: 28% (inactive).
Turning to `Nc1ccc2oc(-c3ccccc3Cl)cc(=O)c2c1O`, the inhibition of ligand binding is 46% (inactive).
On the same count and under the same terms, the same measure for `CC1(C)CC(=O)C2=C(C1)OC(c1ccc(O)cc1)C(C#N)=C2N` (stereo unspecified): 34% (inactive); for `O=c1oc2c(O)c(O)cc3c(=O)oc4c(O)c(O)cc1c4c23`: 0% (inactive).
Consider `O=C(O)C1OC(Oc2c(-c3ccc(O)c(O)c3)oc3cc(O)cc(O)c3c2=O)C(O)C(O)C1O` (stereo unspecified), for which the inhibition of ligand binding is 0% (inactive).
Still for that read-out and setting: in the case of `CN(C)NC(=S)Nc1ccc2nc(-c3ccccn3)c(-c3ccccn3)nc2c1` it was 11% (inactive); in that of `Cc1ccc2occ(C3NC(C(=O)O)CS3)c(=O)c2c1` (stereo unspecified), 39% (inactive); in that of `COc1ccc(CNC(=O)c2cc(-c3cccs3)on2)cc1`, 40% (active).
Same read-out and setting: in the case of `Cc1ccc(S(=O)(=O)N2CCCCC2)cc1C(=O)Nc1ncn[nH]1` it was 21% (inactive); in that of `Cc1cc2n(c1)CCn1c(C)ccc1-2`, 26% (inactive).
Still for that read-out and setting: in the case of `Cn1nnnc1SCC(=O)Nc1nc(-c2ccccc2)c(-c2ccccc2)o1` it was 45% (inactive); in that of `COc1ccc(C2CC(c3cccs3)=NN2c2ccc(C=O)cc2)cc1` (stereo unspecified), 58% (inactive).
`O=C1N/C(=C\c2ccc(O)cc2)C(=O)c2ccccc21`: the inhibition of ligand binding was 30% (inactive).
On the same count and under the same terms, the same measure for `CCOc1ccc2nc(NC(=O)CCC(=O)c3cccs3)sc2c1`: 13% (inactive).
The same measure, in the same setting: the same measure for `O=C(Cc1cccs1)Nc1ccc(S(=O)(=O)N2CCCCC2)cc1`: 32% (inactive).
Same read-out and setting: in the case of `Cc1ccc(-c2nn3c(C)nnc3s2)cc1NC(=O)COc1ccc(Cl)cc1` it was 38% (inactive); in that of `O=c1c2c([nH]c3ccccc13)C(=C1CCCC1)CC2`, 0% (inactive); in that of `COc1cccc(-c2nnc(NC(=O)Cc3cccs3)s2)c1`, 52% (inactive).
For `O=C(CSc1nnc(SCC(=O)c2ccco2)s1)c1ccco1`, the inhibition of ligand binding was 14% (inactive).
The same measure, in the same setting: the same measure for `COc1ccc(-c2cn3c(C)c(C(=O)Nc4ccncc4)sc3n2)cc1`: 28% (inactive); for `CCOC(=O)N1CCN(c2ccc(O)cc2)CC1`: 57% (inactive); for `CCc1cccc2c(C(=O)Cn3nnc(-c4ccc(OC)c(OC)c4)n3)c[nH]c12`: 10% (inactive).
On the same count and under the same terms, the same measure for `CCC1(C)NC(=O)N(CC(=O)Nc2sc3c(c2C(N)=O)CCC3)C1=O` (stereo unspecified): 15% (inactive); for `CCCC1=NN2C(=N)/C(=C\c3ccc(SCc4ccco4)o3)C(=O)N=C2S1`: 14% (inactive); for `O=C(O)C1Nc2c(O)cc(Cl)c([N+](=O)[O-])c2C2C=CCC12` (stereo unspecified): 50% (inactive).

Still in this assay, the particulars now being: fluorescent ligand competition, binding inhibition, at 0.1 µM, stronger effect = higher value.
`CN(C(=S)Nc1cccnc1)c1ccc(O)cc1` came in with an inhibition of ligand binding of 41%.
Still for that read-out and setting: the same measure for `Cc1cc([N+](=O)[O-])c2c(c1C)C1C=CCC1C(c1ccccn1)N2` (stereo unspecified): 10%; for `COc1ccc(C2Nc3ccccc3C(=O)N2c2ccccc2)cc1COc1ccccn1` (stereo unspecified): 58%; for `CC1=C(SCCC#N)S/C(=C2\SC(C)=C(SCCC#N)S2)S1`: 11%.
On the same count and under the same terms, in the case of `COc1ccc(OC)c(N2C(=O)[C@@H]3C(c4ccccc4Cl)=NO[C@@H]3C2=O)c1` it was 24%; in that of `CCn1c(SCC(=O)Nc2ccc3c(c2)oc2ccccc23)nnc1-c1ccc(N)cc1`, 10%; in that of `Cc1cc(C)c(S(=O)(=O)/N=C2\C=CC(=O)C(Cl)=C2)c(C)c1`, 7%.
Still for that read-out and setting: in the case of `O=c1cc(-c2ccc(O)c(-c3c(O)cc(O)c4c(=O)cc(-c5ccc(O)cc5)oc34)c2)oc2cc(O)cc(O)c12` it was 9%; in that of `COCc1cc(=O)n2c(-c3ccc(C)cc3)n[nH]c2n1`, 62%.
`COc1ccc(C2Nc3ccccc3C(=O)N2c2ccccc2)cc1Cn1cc([N+](=O)[O-])cn1` (stereo unspecified) displayed an inhibition of ligand binding of 12%.
Same read-out and setting: the same measure for `CN(c1ccccc1C(=O)O)S(=O)(=O)c1ccc2c3c(cccc13)C(=O)N2`: 12%; for `CC(C)C1Nc2c(O)cc(Cl)c([N+](=O)[O-])c2C2C=CCC21` (stereo unspecified): 16%.
On the same count and under the same terms, in the case of `CCOc1ccccc1C1C(C#N)=C(N)Nc2onc(-c3ccccc3)c21` (stereo unspecified) it was 20%; in that of `COc1ccc(-c2nc3ccc([N+](=O)[O-])cc3o2)cc1`, 52%; in that of `Nc1ccc2oc(-c3ccccc3Cl)cc(=O)c2c1O`, 30%.
For the compound `CC1(C)CC(=O)C2=C(C1)OC(c1ccc(O)cc1)C(C#N)=C2N` (stereo unspecified), the inhibition of ligand binding came out at 5%.
Take `O=c1oc2c(O)c(O)cc3c(=O)oc4c(O)c(O)cc1c4c23`: the inhibition of ligand binding stood at 4%.
On the same count and under the same terms, the same measure for `O=C(O)C1OC(Oc2c(-c3ccc(O)c(O)c3)oc3cc(O)cc(O)c3c2=O)C(O)C(O)C1O` (stereo unspecified): 62%.
Still for that read-out and setting: the same measure for `CN(C)NC(=S)Nc1ccc2nc(-c3ccccn3)c(-c3ccccn3)nc2c1`: 4%; for `Cc1ccc2occ(C3NC(C(=O)O)CS3)c(=O)c2c1` (stereo unspecified): 27%; for `COc1ccc(CNC(=O)c2cc(-c3cccs3)on2)cc1`: 90%.
Same read-out and setting: the same measure for `Cc1ccc(S(=O)(=O)N2CCCCC2)cc1C(=O)Nc1ncn[nH]1`: 7%; for `Cc1cc2n(c1)CCn1c(C)ccc1-2`: 53%.
Compound `Cn1nnnc1SCC(=O)Nc1nc(-c2ccccc2)c(-c2ccccc2)o1` returned an inhibition of ligand binding of 7%.
The same measure, in the same setting: the same measure for `COc1ccc(C2CC(c3cccs3)=NN2c2ccc(C=O)cc2)cc1` (stereo unspecified): 38%.
Compound `O=C1N/C(=C\c2ccc(O)cc2)C(=O)c2ccccc21` had an inhibition of ligand binding of 14%.
Still for that read-out and setting: in the case of `CCOc1ccc2nc(NC(=O)CCC(=O)c3cccs3)sc2c1` it was 17%; in that of `O=C(Cc1cccs1)Nc1ccc(S(=O)(=O)N2CCCCC2)cc1`, 22%; in that of `Cc1ccc(-c2nn3c(C)nnc3s2)cc1NC(=O)COc1ccc(Cl)cc1`, 42%.
Still for that read-out and setting: the same measure for `O=c1c2c([nH]c3ccccc13)C(=C1CCCC1)CC2`: 36%.
`COc1cccc(-c2nnc(NC(=O)Cc3cccs3)s2)c1` came in with an inhibition of ligand binding of 20%.
Consider `O=C(CSc1nnc(SCC(=O)c2ccco2)s1)c1ccco1`, for which the inhibition of ligand binding is 28%.
The same measure, in the same setting: the same measure for `COc1ccc(-c2cn3c(C)c(C(=O)Nc4ccncc4)sc3n2)cc1`: 3%; for `CCOC(=O)N1CCN(c2ccc(O)cc2)CC1`: 56%; for `CCc1cccc2c(C(=O)Cn3nnc(-c4ccc(OC)c(OC)c4)n3)c[nH]c12`: 24%.
The same measure, in the same setting: the same measure for `CCC1(C)NC(=O)N(CC(=O)Nc2sc3c(c2C(N)=O)CCC3)C1=O` (stereo unspecified): 16%.
`CCCC1=NN2C(=N)/C(=C\c3ccc(SCc4ccco4)o3)C(=O)N=C2S1`: the inhibition of ligand binding was found to be 26%.
The compound `O=C(O)C1Nc2c(O)cc(Cl)c([N+](=O)[O-])c2C2C=CCC12` (stereo unspecified) displayed an inhibition of ligand binding of 20%.
